From the supplement of paper PMC8728848
Shown is part of a subset that was picked to be rich in the strongest signals.

Key:
Test in all cases: glycan array binding signal (z-score within array); higher = stronger binding
Settings in all cases: glycan notation: IUPAC condensed, linker removed
[1] = system: Neu5Ac(a2-3)Gal(b1-4)GlcNAc
How it was run: (§1)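 Glycan array binding is given as a within-array Z-score, which can be read as non-binding when negative. The arrays, 3228 of them, came from the Consortium for Functional Glycomics database and were retained only where the protein sequence was available. Z-scores were averaged across arrays of the same protein sequence at different concentrations or buffers and across linkers.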

[2] = system: Neu5Ac(a2-3)Gal(b1-4)[Fuc(a1-3)]GlcNAc(b1-3)Gal(b1-4)GlcNAc
How it was run: as §1

[3] = system: Neu5Ac(a2-3)Gal(b1-4)[Fuc(a1-3)]GlcNAc(b1-3)Gal(b1-4)[Fuc(a1-3)]GlcNAc(b1-3)Gal(b1-4)Glc
How it was run: as §1

[4] = system: Neu5Ac(a2-3)Gal(b1-4)[Fuc(a1-3)]GlcNAc6S(b1-3)Gal(b1-4)Glc
How it was run: as §1

[5] = system: Neu5Ac(a2-3)Gal(b1-4)[Fuc(a1-3)]GlcNAc(b1-3)Gal(b1-4)[Fuc(a1-3)]GlcNAc(b1-3)Gal(b1-4)[Fuc(a1-3)]GlcNAc
How it was run: as §1

[6] = system: Neu5Ac(a2-3)Gal(b1-4)[Fuc(a1-3)]GlcNAc(b1-3)GalNAc
How it was run: as §1

[7] = system: Neu5Ac(a2-3)Gal(b1-4)[Fuc(a1-3)]GlcNAc(b1-6)[Gal(b1-3)]GalNAc
How it was run: as §1

[8] = system: Neu5Ac(a2-3)Gal(b1-4)[Fuc(a1-3)]GlcNAc
How it was run: as §1

Epa22
glycan array binding signal (z-score) [1]: 0.352

LcI (Legionella pneumophila)
glycan array binding signal (z-score) [2]: 0.401

MIC3-MAR5 (Eimeria tenella), B6VCV4
glycan array binding signal (z-score) [3]: 0.92 | glycan array binding signal (z-score) [4]: 2.08

AgI/II Vhelical-GFP (Streptococcus mutans)
glycan array binding signal (z-score) [5]: -0.178

Wza (Escherichia coli), P0A930
glycan array binding signal (z-score) [6]: 1.12

SpGH101 (Streptococcus pneumoniae), Q8DR60
glycan array binding signal (z-score) [6]: 1.68

AgI/IIC123-GFP (Streptococcus mutans)
glycan array binding signal (z-score) [7]: 0.09

SiiE (Salmonella typhimurium), A0A0H3NVH0
glycan array binding signal (z-score) [8]: 0.224

MIC3-MAR1b (Eimeria tenella), B6VCV4
glycan array binding signal (z-score) [8]: -0.346
